Bioassay records (PubChem)
The list is not random: actives were taken first. Their share in the collection is about 2.9%.
Pol eta inh: qHTS for Inhibitors of Polymerase Eta. Potency, µM (top dose mostly 114 µM), inactives show top-dose activity change, negative = inhibition, usual class: inhibitors. 390,000 tested, 1.2% active. recombinant Pol eta, fluorescent DNA replication assay; note: potency is the fitted concentration of half-maximal effect; % is set by controls: 0 for no effect and ±100 for the full control effect
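Fluorescent replication assay: 50 nM final substrate added after a 15 min room-temperature compound preincubation with 10 nM enzyme. Signal taken at 0 min and again at 10 min.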
Pol kappa inh: qHTS for Inhibitors of Polymerase Kappa; DNA polymerase kappa (Homo sapiens), Q9UBT6; purified Pol kappa, fluorescent DNA synthesis assay, 10 min; Potency, µM (doses to about 107 µM), for inactives: top-dose activity, negative = inhibition, actives largely listed as inhibitors; 400,000 tested, 0.53% active; AID 588579, 2011; note: potency is the fitted concentration of half-maximal effect; % is set by controls: 0 for no effect and ±100 for the full control effect
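Activity was followed as the change in fluorescence between reads at 0 and 10 min after starting the reaction with 50 nM substrate. Beforehand, 10 nM polymerase had been preincubated with compound for 15 min at room temperature.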
PI5P4K alpha inh: qHTS for Inhibitors of phosphatidylinositol 5-phosphate 4-kinase (PI5P4K). PI5P4Kalpha enzyme, ADP-Glo luminescence, 60 min; stronger effect = lower value. max response, %. 330,000 tested, 1.2% active. AID 652105, 2013; active = max response of -50% or lower; inconclusive = between -30% and -50%; inactive = -30% or higher; note: value at the top dose of about 77 µM; % is set by controls: 0 for no effect and ±100 for the full control effect
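Luminescence from ADP-Glo served as readout of PI5P4Kalpha activity in a qHTS format. Reaction: enzyme, substrate, compound, ATP at 5 microM final, 60 min at RT.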
POLB inh: qHTS Assay for Inhibitors of DNA Polymerase Beta; P06746; Pol beta primer extension/strand displacement, fluorescence kinetic; Potency, µM (doses to about 114 µM), for the others: at the top dose activity change, negative = inhibition, hits mostly inhibitors; 340,000 tested, 1.3% active; AID 485314, 2010; note: potency is the fitted concentration of half-maximal effect; % is set by controls: 0 for no effect and ±100 for the full control effect
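Reaction started by 50 nM substrate onto compound-treated Pol beta (10 nM, 15 min preincubation, room temperature); plates read at 0 min and 10 min. Normalized concentration-effect data fitted by four-parameter Hill equation.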
POLI inh: qHTS for Inhibitors of Polymerase Iota; DNA polymerase iota (Homo sapiens), Q9UNA4; Pol iota fluorescent replication assay, 10 min; Potency, µM (doses to about 115 µM), inactives show at the highest dose activity, negative = inhibition, actives largely listed as inhibitors; 390,000 tested, 1% active; note: potency is the fitted concentration of half-maximal effect
Target sequence (Q9UNA4 whole entry, looked up): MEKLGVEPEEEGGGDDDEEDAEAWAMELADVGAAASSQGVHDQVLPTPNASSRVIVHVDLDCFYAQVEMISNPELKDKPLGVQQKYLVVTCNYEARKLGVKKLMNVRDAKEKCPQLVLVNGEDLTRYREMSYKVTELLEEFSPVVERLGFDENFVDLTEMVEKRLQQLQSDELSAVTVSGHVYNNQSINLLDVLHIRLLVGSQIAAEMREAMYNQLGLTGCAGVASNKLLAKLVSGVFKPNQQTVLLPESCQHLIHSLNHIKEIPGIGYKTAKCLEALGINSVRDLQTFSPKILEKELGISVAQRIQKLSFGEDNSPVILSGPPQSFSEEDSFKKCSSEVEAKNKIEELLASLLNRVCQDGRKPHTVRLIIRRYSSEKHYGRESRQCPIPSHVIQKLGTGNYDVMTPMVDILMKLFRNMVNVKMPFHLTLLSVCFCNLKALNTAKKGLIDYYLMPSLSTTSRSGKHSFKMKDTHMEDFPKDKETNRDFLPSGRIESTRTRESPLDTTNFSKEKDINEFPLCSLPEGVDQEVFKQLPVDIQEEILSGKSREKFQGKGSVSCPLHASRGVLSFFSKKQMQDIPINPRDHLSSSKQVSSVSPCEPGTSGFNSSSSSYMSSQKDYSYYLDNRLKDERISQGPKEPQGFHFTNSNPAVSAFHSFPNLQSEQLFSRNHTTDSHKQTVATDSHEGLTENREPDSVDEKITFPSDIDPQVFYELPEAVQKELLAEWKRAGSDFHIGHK
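Pol iota at 10 nM preincubated 15 min with compounds at room temperature; reaction started with fluorescent substrate, 50 nM final. Fluorescence read kinetically at 0 and 10 min; buffer-only wells as negative control.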
12-LOX inh: Primary qHTS assay for inhibitors of human arachidonate 12S-lipoxygenase (ALOX12): Round 2. Polyunsaturated fatty acid lipoxygenase ALOX12 (Homo sapiens), P18054. AID 1671190, 2021. 580,000 tested, 1.1% active. Potency, µM (doses to about 108 µM), without a hit: top-dose activity change, negative = inhibition, most hits filed as inhibitors. purified 12hLO, xylenol orange hydroperoxide absorbance; note: potency is the fitted concentration of half-maximal effect; % is set by controls: 0 for no effect and ±100 for the full control effect
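Hydroperoxide product was detected by ferrous iron/xylenol orange as the 573 to 405 nm absorbance ratio. Arachidonic acid at 40 uM (final) was turned over for 30 min at room temperature by 150 nM human 12hLO, pH 7.0 Hepes buffer, after 15 min compound preincubation.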
The depositor's hits bear a star; ? = inconclusive; . = no result shown; ! = a repeat was not active; [ ] = remark or other dose. Unless noted, calls come from the whole dose curve; as a rule, active = well fitted inhibition curve with a large enough effect; inconclusive = small, poorly fitted or top-dose-only effect, or another doubt; inactive = no such curve, though single readings can be large or run the other way.

SMILES | Pol eta inh | Pol kappa inh | PI5P4K alpha inh | POLB inh | POLI inh | 12-LOX inh
O=[N+]([O-])c1cnc(N2CC3CCC(C2)N3CC(F)(F)F)nc1 | . | . | . | . | . | 2%[6.33 µM]
CCCNC(=O)OC[C@H]1C[C@@H]2CCN1C[C@@H]2c1cc(-c2ccccc2OC)nc(C)n1 | . | . | . | . | . | 18%[176 µM]
COC(=O)C1=C(C)NC(=S)NC1c1ccc(N(CCCl)CCCl)cc1Cl (stereo not drawn) | -5% | -8% | -12 | . | -17% | 35µM*
COc1cccc(CC(=O)N2[C@H]3CC[C@@H]2c2cnc(-c4ccc(F)cc4)nc2C3)c1 | . | . | . | . | . | 29%
O=C(C1CCCC1)N1[C@H]2CC[C@@H]1c1cnc(-c3ccc(F)cc3)nc1C2 | . | . | . | . | . | 12%
O=C1NC(=O)C(=Cc2ccc3c(c2)OCO3)C(=O)N1 | . | . | . | 1% | . | ?
CC1CCN(C(CC(=O)c2ccccc2)C(=O)c2ccccc2)CC1 (stereo not drawn) | -16% | -5% | ? | . | ? | 8.9µM*
CN(C(=O)Oc1cccc2cccnc12)c1ccccc1 | -13% | -7% | . | -3% | 40% | 5%
COc1ccc2c(c[n+](C)c3c4cc5c(cc4ccc23)OCO5)c1OC | ? | -7%[60.1 µM] | . | 28µM* | ? | 9.7µM*!
CN(C)c1ccc2c(c1)N=C(c1ccco1)OP2(=S)N1CCOCC1 (stereo not drawn) | -9% | -6% | . | 5% | -12% | 20µM*
Cc1ccsc1/C=C1\C(=O)NC(=S)N(C)C1=O | -17% | 3% | -84* | 25% | ? | ?
CN(C)c1c([N+](=O)[O-])cc(N2C(=O)C=CC2=O)cc1[N+](=O)[O-] | -17% | -37% | -86* | . | ? | .
Cc1nc(-c2ccccc2Br)cc([C@H]2CN3CC[C@H]2C[C@@H]3CNC(=O)Nc2ccc(Cl)cc2)n1 | . | . | . | . | . | -38%
NCCCc1c[nH]c2ccccc12 | . | . | . | . | . | -5%
Cc1cc(C=C2C(=O)N(C)C(=O)N(C)C2=O)c(C)n1-c1ccccc1 | 12% | -7%[60.1 µM] | -4 | 3% | -1% | -5%
COc1ccc(C(=O)N2C[C@@H]3C[C@H](C2)c2ccc(NC(=O)CN(C)C)c(=O)n2C3)cc1 | . | . | . | . | . | 46%[176 µM]
O=C1NC(=O)N(CCc2ccc(F)cc2)C(=O)/C1=C\C=C\c1ccccc1 | -11% | -11% | -4 | -1% | 3.2µM* | ?
COc1ccc(OC)c(N2C(=O)/C(=C/c3ccco3)C(=O)NC2=S)c1 | 0.71µM* | 3.5µM* | -86* | ? | ? | .
O=C(CCc1c[nH]c2ccccc12)N1[C@H]2CC[C@@H]1c1cnc(-c3ccc(F)cc3)nc1C2 | . | . | . | . | . | -28%
c1cc(CC2CN3CCCC3CN2)cs1 (stereo not drawn) | . | . | . | . | . | 5%[12.5 µM]
CCOC(=O)[C@]12Cc3cc(Cl)ccc3[C@H]1N(C1CCCCC1)C(=O)c1cc(OC)ccc12 | . | . | ? | . | . | 45µM*
Cc1nn(-c2ccccc2)c2c1C(c1cnn(C)c1C)SCC(=O)N2 (stereo not drawn) | . | . | . | . | . | 27%
O=C(O)Cn1cc(/C=C2\C(=O)NC(=O)N(c3ccc(Cl)cc3)C2=O)c2ccccc21 | ? | -10% | -22 | 2% | ? | ?
COc1ccc2[nH]c(C)c(CCNCc3cn(C)c4ccccc34)c2c1 | -20% | -7% | -3 | . | 15% | 5.6µM*
Cc1ccc(CCNC(=O)Cn2nc(C)c3c(C)n(-c4ccc(C)cc4)nc3c2=O)cc1 | ? | -2% | . | 79µM* | -7% | ?
SMILES | Pol eta inh | Pol kappa inh | PI5P4K alpha inh | POLB inh | POLI inh | 12-LOX inh
CC[C@H]1CN2CC[C@H]1C[C@@H]2COC(=O)Nc1ccc(C(C)(C)C)cc1 | . | . | . | . | . | 45µM*
Cc1nc(-c2ccccc2Br)cc([C@H]2CN3CC[C@H]2C[C@@H]3CNC(=O)c2cccs2)n1 | . | . | . | . | . | 35µM*
CCOc1ccc(C=C2C(=O)NC(=S)NC2=O)cc1OCC | 4% | -12% | ? | . | ? | ?
O=C1CCC2(O)C3Cc4ccc(O)c5c4C2(CCN3Cc2ccoc2)C1O5 (stereo not drawn) | 28µM* | . | 14 | . | . | ?
Oc1c(Cl)cc(Cl)cc1CN1CCN(Cc2ccccc2)CC1 | -5% | -13% | . | 11% | 32µM* | -23%
COc1cc(-c2nc3ccc(Cl)cn3c2Nc2ccc3c(c2)OCCO3)ccc1O | -26% | -1% | . | 1% | ? | 7.9µM*
CN(C)c1ccc(C=C2C(=O)NC(=S)NC2=O)cc1 | -17% | -25% | -72* | . | 50% | ?
O=c1[nH]c2ccccc2n1C1CCN(CCCC(c2ccc(F)cc2)c2ccc(F)cc2)CC1 | -21% | ? | -51* | -4% | ? | ?
O=C(O)c1ccccc1NS(=O)(=O)c1cccc(N=Nc2c(O)[nH]c(=S)[nH]c2=O)c1 | -11% | -18% | -74* | . | ? | ?
Cc1ccc(OCCOc2cccc(C=C3C(=O)NC(=O)NC3=O)c2)c(C)c1 | -22% | -19% | -62* | ? | ? | ?
O=C(OC1CCOC1=O)c1cccs1 (stereo not drawn) | . | . | . | . | . | 1%
O=C(O)c1cc([N+](=O)[O-])cc([N+](=O)[O-])c1O | . | 15%[60.1 µM] | . | . | . | .
O=C(N/N=C\C1C(=O)NC(=S)N(c2ccccc2)C1=O)c1ccc(O)cc1 (stereo not drawn) | 1% | -15% | -57* | -2% | 35% | ?
O=C1CO[C@H]2CN(Cc3ccccn3)C[C@H]2N1 | . | . | . | . | . | 100%[176 µM]
COc1ccc(CCNCc2ccccc2)cc1 | -6% | -3% | -1 | 13% | -28% | ?
O=C1NC(=S)N(c2ccc(F)cc2)C(=O)/C1=C/c1ccco1 | . | . | . | 0.56µM* | . | .
O=C(O)CSCC(=O)N(Cc1ccccc1)c1nc(-c2ccccc2)c(-c2ccccc2)s1 | ? | ? | 18 | 50µM* | 50µM* | ?
C[C@H]1COC2=C1C(=O)C(=O)c1c2ccc2c1CCCC2(C)C | 35µM* | ? | -52* | 22µM* | 22µM* | ?
C[N+](C)(C)CC1CCC1 | . | . | . | . | . | 28µM*
N#C/C(=C\c1ccc(O)c(O)c1)C(=O)NCCCNC(=O)/C(C#N)=C/c1ccc(O)c(O)c1 | 0.11µM* | 0.3µM* | . | 0.13µM* | 0.11µM* | .
